Data from PubChem BioAssay AID463165 (Johns Hopkins Ion Channel Center, 2010).
In all, about 310,000 compounds went through this assay and about 1,400 (0.45%) were called active. This is one part of a sample in which actives are shown more often than they occur.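 How the source made its calls: active means B-score, a plate-corrected calcium signal, over three deviations above library mean, with baseline fluorescence within five deviations of library mean; inactive means the rest.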

Each compound was assayed against Regulator of G-protein signaling 4 (Homo sapiens) (UniProt P49798) (assay: blockers of RGS4 function in M3R calcium signaling – cell-based, HEK293 M3R inducible RGS4, calcium flux, primary screen (AID 463165;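 further: RGS4 expression induced by doxycycline in cells with stable M3 receptor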;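 on B-score: B-score is computed from the integrated fluorescence ratio over baseline after carbachol; higher B-score means a larger calcium signal and so more RGS4 inhibition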)). Conditions: Fluo-4 calcium flux, at 10 µM, triggered by carbachol at its EC20; active compounds read high.
Regulator of G-protein signaling 4 (Homo sapiens), sequence (P49798 whole entry, looked up): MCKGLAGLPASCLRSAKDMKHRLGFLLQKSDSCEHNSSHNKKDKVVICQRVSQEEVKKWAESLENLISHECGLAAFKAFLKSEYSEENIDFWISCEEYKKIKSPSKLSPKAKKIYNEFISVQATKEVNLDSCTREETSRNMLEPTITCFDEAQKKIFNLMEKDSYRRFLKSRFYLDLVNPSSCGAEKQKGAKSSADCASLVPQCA

Row | Compound | B-score
1 | COc1ccc(-c2nc3cc([N+](=O)[O-])ccc3o2)cc1OC | inactive
2 | Cc1cccc(N2C(=O)c3ccc(C(=O)Nc4cccc(C(=O)O)c4)cc3C2=O)c1 | inactive
3 | CCOc1ccc(NC(=S)NC(=O)/C=C/c2ccc(OC)cc2)c([N+](=O)[O-])c1 | inactive
4 | COC(=O)N/N=C/c1cn(CCCOc2ccc(C)cc2)c2ccccc12 | inactive
5 | CCC(c1nnnn1Cc1ccco1)N(Cc1cc2cc(OC)ccc2[nH]c1=O)C1CCCCC1 (stereo unspecified) | 16.8 (active)
6 | Oc1ccc(Br)cc1C=Nc1ccc2[nH]ncc2c1 | inactive
7 | COc1ccc(CC(NC(C)=O)C(=O)NC2CCN(C(=O)Nc3ccc(C#N)cc3)CC2)cc1OC (stereo unspecified) | inactive
8 | Cc1cc2c(c(=O)n1C)C(C(C)C)C(C#N)=C(N)O2 (stereo unspecified) | inactive
9 | CCOC1CS(=O)(=O)CC1OCC (stereo unspecified) | inactive
10 | Cc1cccc(C(=O)NC(=S)N(C)C2CCCCC2)c1 | inactive
11 | Cc1nnc(SCC(=O)N2CCOCC2)[nH]c1=O | inactive
12 | CCOC(=O)C1CCN(C(c2cc3cc(C)cc(C)c3[nH]c2=O)c2nnnn2C2CCCCC2)CC1 (stereo unspecified) | 6.12 (active)
13 | COc1ccc(S(=O)(=O)NCCc2cc3ccc(C)c(C)c3[nH]c2=O)cc1 | inactive
14 | C1=C(N2CCOCC2)/C(=C/c2nc3ccccc3[nH]2)CC1 | 5.95 (active)
15 | Cc1nn(-c2ccccc2)c2c1C(c1ccc(F)cc1)C(C#N)=C(N)O2 (stereo unspecified) | inactive
16 | O=C(O)c1cccc(S(=O)(=O)Nc2ccc(O)cc2Sc2nc3ccccc3s2)c1 | inactive

Row | Compound | B-score
17 | Cc1nc(-c2ccccc2)sc1C(=O)/C=C/c1ccccc1 | 11.9 (active)
18 | Cc1c(NC(=O)c2cc(-c3ccc(Br)cc3)on2)c(=O)n(-c2ccccc2)n1C | inactive
19 | Oc1ccc(-c2[nH]ncc2-c2nc3ccccc3s2)c(O)c1 | 5.08 (active)
20 | Cc1nc(-c2ccc(Cl)cc2)sc1C(=O)CBr | inactive
21 | CC(OC(=O)CCc1nc(=O)c2ccccc2n1C)C(=O)NCc1ccc2c(c1)OCO2 (stereo unspecified) | inactive
22 | CC1(C)Cc2c(C#N)c(SCc3nc4ccccc4[nH]3)nc(N3CCOCC3)c2CO1 | inactive
23 | CC(C)c1ccc(/C=C2\NC(=O)NC2=O)cc1 | inactive
24 | O=C(/C=C/c1ccc(N2CCOCC2)cc1)c1ccccc1 | inactive
25 | CC(C)Cc1nc(Nc2ccc(S(=O)(=O)N3CCCC3)cc2)c2nnn(Cc3ccccc3)c2n1 | 4.81 (active)
26 | Nc1ccccc1/C=N\N=C/c1ccccc1N | inactive
27 | Cc1ccc(-n2[nH]c(C)c(/C=N/NC(=O)c3cccc([N+](=O)[O-])c3)c2=O)cc1C | inactive
28 | COc1ccc(-c2csc(Nc3ccc(O)cc3)n2)cc1 | 8.75 (active)
29 | COc1cc(/C=C2/C(=O)ON=C2C)ccc1OCc1ccccc1F | inactive
30 | CNc1nccc(-c2ccc(Cl)cc2)c1C#N | inactive
31 | Cc1ccc(NC(=O)OCc2cncs2)cc1 | inactive
